The antibiotic and cytotoxicity screens of Wong et al. (2023)
Hit rate of the full screen: of about 39,000 compounds, about 1,500 (3.8%) were called active. The sample holds actives, similar compounds and a random draw of the others, so the mix is not that of the screen.

Each molecule was assayed on HSkMC (human skeletal muscle cells) (assay: cytotoxicity call (relative viability < 0.9)). Conditions: 10 µM.

| Compound | cytotoxicity call |
| --- | --- |
| C[C@H](CO)N1C[C@H](C)[C@@H](CN(C)S(=O)(=O)c2cn(C)cn2)Oc2c(NC(=O)C3CCOCC3)cccc2C1=O | inactive |
| CC(C)(C)c1ccc(C(=O)CCCN2CCC(OC(c3ccccc3)c3ccccc3)CC2)cc1 | active |
| C[C@H]1CN([C@@H](C)CO)C(=O)c2cc(NS(=O)(=O)c3ccc(F)cc3)ccc2O[C@@H]1CN(C)Cc1ccc(-c2ccccc2)cc1 | inactive |
| COc1ccc(S(=O)(=O)Nc2ccc3c(c2)CC(=O)N([C@H](C)CO)C[C@@H](C)[C@H](CN(C)Cc2ccc(-c4ccccc4)cc2)O3)cc1 | active |
| C[C@H](CO)N1C[C@H](C)[C@H](CN(C)S(=O)(=O)c2ccc(Cl)cc2)Oc2ccc(NC(=O)Nc3ccc(C(F)(F)F)cc3)cc2C1=O | active |
| C[C@H]1CN([C@@H](C)CO)S(=O)(=O)c2ccc(Br)cc2O[C@@H]1CN(C)Cc1cccc(F)c1 | inactive |
| C[C@H](CO)N1C[C@H](C)[C@@H](CN(C)Cc2ccc(Cl)c(Cl)c2)OCCCC[C@H](C)Oc2ccc(NC(=O)Nc3ccc4c(c3)OCO4)cc2C1=O | active |
| CC(N)(Cc1ccc2c(c1)OCO2)C(=O)O (configuration not stated) | inactive |
| C[C@H]1CN([C@@H](C)CO)C(=O)Cc2cc(NS(C)(=O)=O)ccc2O[C@H]1CN(C)S(C)(=O)=O | inactive |
| COc1ccc2c3c([nH]c2c1)[C@H](CO)N(C[C@]13CCN(CC1)C(=O)c1cnccn1)C(=O)c1cnccn1 | inactive |
| C[C@H](CO)N1C[C@H](C)[C@H](CN(C)Cc2ccc(C(F)(F)F)cc2)Oc2ccc(NC(=O)C3CCCCC3)cc2C1=O | inactive |
| CCCNC(=O)c1cc2c(c(-c3cccc(-c4cc5ccccc5o4)c3)n1)[C@H](CCO)N(C(=O)NC(C)C)C2 | inactive |
| COc1ccc(S(=O)(=O)Nc2ccc3c(c2)C(=O)N([C@H](C)CO)C[C@@H](C)[C@@H](CN(C)Cc2ccc(Cl)c(Cl)c2)OCCCC[C@H](C)O3)cc1 | active |
| C[C@@H]1CCCCO[C@@H](CN(C)C(=O)CCCN(C)C)[C@@H](C)CN([C@H](C)CO)C(=O)c2cc(NC(=O)Nc3ccc(C(F)(F)F)cc3)ccc2O1 | inactive |
| COc1ccccc1CN(C)C[C@H]1OCc2ccccc2-c2c(n(C)c3ccccc23)C(=O)N([C@@H](C)CO)C[C@H]1C | inactive |
| O=C(CCCCCNC(=O)OCc1ccc(CO[C@@H]2C[C@H](C3CCCCC3)C=C(C(=O)N3CCN(Cc4ccc5c(c4)OCO5)CC3)O2)cc1)NO | inactive |
| O=C(CCCCCNC(=O)OCc1ccc(CN(C(=O)Nc2ccccc2)[C@@H](Cc2ccccc2)Cn2cc(-c3ccccn3)nn2)cc1)NO | inactive |
| C[C@@H]1CCCCO[C@H](CN(C)Cc2ccccc2)[C@H](C)CN([C@H](C)CO)C(=O)c2cc(NC(=O)Nc3cccc4ccccc34)ccc2O1 | active |
| CO[C@@H]1CN(C)C(=O)c2cc(NC(=O)NC(C)C)ccc2OC[C@H](C)N(Cc2ccc(-c3ccccn3)cc2)C[C@@H]1C | inactive |
| COc1ccc(NC(=O)N(C)C[C@@H]2OCCCC[C@H](C)Oc3ccc(NC(=O)Cc4ccccc4)cc3C(=O)N([C@H](C)CO)C[C@@H]2C)cc1 | inactive |
| C[C@H](CO)N1C[C@H](C)[C@H](CN(C)C(=O)c2cnccn2)Oc2ncc(-c3cccc(C#N)c3)cc2C1=O | inactive |

| Compound | cytotoxicity call |
| --- | --- |
| C[C@H](CO)N1C[C@H](C)[C@H](CN(C)S(=O)(=O)c2cn(C)cn2)OCCCC[C@H](C)Oc2ccc(NC(=O)Nc3ccc(C(F)(F)F)cc3)cc2C1=O | inactive |
| COc1ccc2c3c([nH]c2c1)[C@H](CO)N(CC1CCCCC1)C[C@]13CN(C1)C(=O)Nc1cccc(c1)F | inactive |
| C[C@@H]1CCCCO[C@@H](CN(C)C(=O)C2CCCCC2)[C@@H](C)CN([C@@H](C)CO)C(=O)c2cc(NC(=O)CCC(F)(F)F)ccc2O1 | inactive |
| C[C@H](CO)N1C[C@H](C)[C@@H](CN(C)S(=O)(=O)c2ccc(F)cc2)Oc2ccc(NC(=O)Nc3ccc(C(F)(F)F)cc3)cc2C1=O | inactive |
| CN(C)Cc1cn(CC[C@@H]2CC[C@H](N)[C@H](CO)O2)nn1 | inactive |
| COc1ccccc1CNC(=O)C[C@@H]1C[C@@H]2c3cc(NC(=O)c4ccc5c(c4)OCO5)ccc3O[C@@H]2[C@H](CO)O1 | inactive |
| Cc1ccc(S(=O)(=O)Nc2ccc3c(c2)C(=O)N([C@@H](C)CO)C[C@@H](C)[C@@H](CN(C)C(=O)NC2CCCCC2)OCCCC[C@H](C)O3)cc1 | inactive |
| Cc1ccc(OC(=O)N(C)C[C@@H]2OCc3ccccc3-c3ccccc3C(=O)N([C@@H](C)CO)C[C@@H]2C)cc1 | inactive |
| COc1ccc(NC(=O)N(C)C[C@@H]2Oc3c(NC(=O)Nc4cccc5ccccc45)cccc3C(=O)N([C@H](C)CO)C[C@@H]2C)cc1 | inactive |
| C[C@@H]1CN([C@H](C)CO)C(=O)Cc2cc(NC(=O)Nc3ccc(C(F)(F)F)cc3)ccc2O[C@H]1CN(C)Cc1ccc(Oc2ccccc2)cc1 | active |
| C[C@@H]1CN([C@H](C)CO)C(=O)c2cc(NC(=O)Nc3ccc(C(F)(F)F)cc3)ccc2O[C@H]1CN(C)Cc1ccc(-c2ccccc2)cc1 | active |
| COCC(=O)Nc1ccc2c(c1)OC[C@@H](C)N(C(=O)c1ccccc1F)C[C@H](C)[C@@H](OC)CN(C)C2=O | inactive |
| C[C@@H]1CCCCO[C@@H](CN(C)C(=O)Nc2ccc(F)cc2)[C@@H](C)CN([C@H](C)CO)C(=O)c2cc(NC(=O)C3CCCCC3)ccc2O1 | inactive |
| C[C@H]1CCCCO[C@@H](CN(C)Cc2ccncc2)[C@@H](C)CN([C@@H](C)CO)C(=O)c2cc(NC(=O)C3CCCCC3)ccc2O1 | inactive |
| C[C@@H]1CCCCO[C@H](CN(C)C(=O)Nc2ccc3c(c2)OCO3)[C@H](C)CN([C@H](C)CO)C(=O)c2cc(NS(=O)(=O)c3ccccc3)ccc2O1 | inactive |
| CN1CCN(c2nc3c(c(=O)[nH]c(=O)n3C)n2CC(=O)c2ccc(Cl)cc2)CC1 | inactive |
| C[C@@H]1CN([C@H](C)CO)C(=O)c2cc(NS(=O)(=O)c3cn(C)cn3)ccc2O[C@H]1CN(C)Cc1ccc2c(c1)OCO2 | inactive |
| C[C@@H]1CN([C@H](C)CO)C(=O)c2cc(NC(=O)Nc3ccc(F)cc3)ccc2O[C@@H](C)CCCCO[C@H]1CN(C)Cc1ccc(C(F)(F)F)cc1 | active |
| C[C@@H]1CN([C@H](C)CO)C(=O)Cc2cc(NC(=O)Nc3ccc(C(F)(F)F)cc3)ccc2O[C@@H]1CN(C)Cc1ccccc1 | active |
| Cc1noc(C)c1S(=O)(=O)Nc1ccc2c(c1)C(=O)N([C@H](C)CO)C[C@H](C)[C@@H](CN(C)Cc1ccc(C(F)(F)F)cc1)OCCCC[C@@H](C)O2 | inactive |
| C[C@@H]1CN([C@H](C)CO)C(=O)c2cc(NS(C)(=O)=O)ccc2O[C@@H](C)CCCCO[C@@H]1CN(C)Cc1ccncc1 | inactive |

| Compound | cytotoxicity call |
| --- | --- |
| C[C@@H]1CN([C@@H](C)CO)C(=O)c2cc(NC(=O)c3ccccc3)ccc2O[C@@H](C)CCCCO[C@@H]1CN(C)Cc1ccccc1 | inactive |
| CCCC#Cc1cnc2c(c1)C(=O)N([C@H](C)CO)C[C@H](C)[C@@H](CN(C)C(=O)c1ccc3c(c1)OCO3)O2 | inactive |
| C[C@H]1CN([C@@H](C)CO)C(=O)Cc2cc(NC(=O)Nc3ccc(C(F)(F)F)cc3)ccc2O[C@@H]1CN(C)Cc1ccc(C(=O)O)cc1 | inactive |
| COc1cc(C=CC(=O)N2CCC=CC2=O)cc(OC)c1OC | active |
| O=C1C(=O)N(C[C@@H](O)COc2cccc3ccccc23)C(=O)C(=O)N1C[C@@H](O)COc1cccc2ccccc12 | inactive |
| C[C@H](CO)N1C[C@H](C)[C@@H](CN(C)Cc2ccc(Cl)c(Cl)c2)Oc2ccc(NC(=O)Cc3cn(C)c4ccccc34)cc2C1=O | inactive |
| COc1ccc(S(=O)(=O)Nc2ccc3c(c2)CC(=O)N([C@H](C)CO)C[C@H](C)[C@H](CN(C)Cc2ccc(Cl)c(Cl)c2)O3)cc1 | active |
| CC(C)NC(=O)N(C)C[C@H]1Oc2ccc(NS(=O)(=O)c3cn(C)cn3)cc2C(=O)N([C@H](C)CO)C[C@@H]1C | inactive |
| C[C@H](CO)N1C[C@H](C)[C@@H](CN(C)C(=O)Nc2ccc(F)cc2)Oc2ccc(NC(=O)Cn3cnnn3)cc2C1=O | inactive |
| CCCCCCCCNC(C)C(O)c1ccc(SC(C)C)cc1 (configuration not stated) | active |
| Cc1cccc(Oc2ccc(NC(=O)C3CCC(C)CC3)cc2)c1 (configuration not stated) | inactive |
| C[C@@H]1CN([C@H](C)CO)S(=O)(=O)c2ccc(C3=CCCC3)cc2O[C@@H]1CN(C)C(=O)c1cnccn1 | inactive |
| C[C@H](CO)N1C[C@H](C)[C@H](CN(C)Cc2ccc(-c3ccccc3)cc2)Oc2ccc(NS(=O)(=O)c3cccs3)cc2C1=O | inactive |
| C[C@@H]1CN([C@@H](C)CO)C(=O)Cc2cc(NS(C)(=O)=O)ccc2O[C@H]1CN(C)S(=O)(=O)c1cccs1 | inactive |
| C[C@H]1CCCCO[C@@H](CN(C)Cc2ccccc2)[C@@H](C)CN([C@@H](C)CO)C(=O)c2cc(NC(=O)Nc3ccc(C(F)(F)F)cc3)ccc2O1 | active |
| C[C@H]1CCCCO[C@H](CN(C)C(=O)Nc2ccc3c(c2)OCO3)[C@@H](C)CN([C@@H](C)CO)C(=O)c2cc(NS(=O)(=O)c3ccccc3)ccc2O1 | inactive |
| C[C@@H]1CN([C@@H](C)CO)C(=O)c2cc(NC(=O)Nc3ccc(C(F)(F)F)cc3)ccc2O[C@@H](C)CCCCO[C@H]1CN(C)Cc1ccc(Cl)c(Cl)c1 | inactive |
| COc1ccc(NC(=O)Nc2ccc3c(c2)C(=O)N([C@H](C)CO)C[C@@H](C)[C@H](CN(C)Cc2ccc(C(F)(F)F)cc2)O3)cc1 | inactive |
| CCCN(C)C[C@@H]1OCCCC[C@@H](C)Oc2ccc(NC(=O)Nc3ccc(OC)cc3)cc2C(=O)N([C@H](C)CO)C[C@@H]1C | inactive |
| C[C@H](CO)N1C[C@H](C)[C@@H](CN(C)Cc2ccc(C(F)(F)F)cc2)OCCCC[C@H](C)Oc2ccc(NC(=O)Nc3ccc4c(c3)OCO4)cc2C1=O | inactive |
